Active and inactive are the calls of the source. The calls were made as follows: active = hit-call score of the fitted dose curve at least 0.9, where 1 is the maximum; inactive = score below 0.9.
Target: Paired box protein Pax-6 (Homo sapiens) (UniProt P26367)
Assay: ATG_Pax6_CIS: Attagene CIS-FACTORIAL HepG2 Assay for human Paired Box 6 (PAX6) (AID 2282956)
Conditions: HepG2 CIS-FACTORIAL PAX6 reporter transcription, RNA readout; actives raise or lower the signal
Outline: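 Readout: reporter transcript fluorescence after RT-PCR and capillary electrophoresis. Cells: HepG2, transiently transfected with cis-regulated MRTUs. Exposure 24 h. Gain or loss of signal fitted bidirectionally relative to DMSO.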

Paired box protein Pax-6 (Homo sapiens), sequence (P26367 whole entry, looked up): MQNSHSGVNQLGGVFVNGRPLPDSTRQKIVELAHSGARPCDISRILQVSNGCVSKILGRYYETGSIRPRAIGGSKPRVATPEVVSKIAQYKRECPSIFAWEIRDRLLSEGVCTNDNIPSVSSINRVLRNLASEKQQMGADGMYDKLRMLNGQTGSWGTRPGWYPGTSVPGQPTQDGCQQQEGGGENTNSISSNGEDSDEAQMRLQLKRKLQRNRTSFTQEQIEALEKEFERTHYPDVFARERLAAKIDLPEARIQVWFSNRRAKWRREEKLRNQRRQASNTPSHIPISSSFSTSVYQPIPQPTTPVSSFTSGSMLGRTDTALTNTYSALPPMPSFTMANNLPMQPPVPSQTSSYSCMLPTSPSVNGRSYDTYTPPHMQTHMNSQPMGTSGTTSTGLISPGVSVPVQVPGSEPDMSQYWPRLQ

Row | SMILES | outcome | AC50
1 | CCCC[n+]1ccccc1 | inactive | 
2 | C=C(C)[C@@H]1CC[C@@H](C)C[C@@H]1O | inactive | 
3 | Cc1ccccc1C=O | inactive | 
4 | Nc1cccc(S(=O)(=O)c2cccc(N)c2)c1 | inactive | 
5 | O=C(O)CCCCCCCCCCC(=O)O | inactive | 
6 | O=Nc1ccc(Nc2ccccc2)cc1 |  | 33.4 µM (active)
7 | Cc1c(N(C)C)c(=O)n(-c2ccccc2)n1C | inactive | 
8 | CC(C)c1ccc(C(C)C)cc1 | inactive | 
9 | COc1c(Cl)c(Cl)c(Cl)c(Cl)c1Cl | inactive | 
10 | CC(=O)OCCOC(C)=O | inactive | 
11 | C=CCOC(=O)CCC1CCCCC1 | inactive | 
12 | NC(=O)NC1NC(=O)NC1=O (stereo not drawn) | inactive | 

Tested on: not listed separately
Assay: ATG_PXRE_CIS: Attagene CIS-FACTORIAL HepG2 Assay for human Pregnane X Receptor Element (PXRE) (AID 2282957)
Conditions: HepG2 Attagene CIS-FACTORIAL PXRE reporter, mRNA; actives raise or lower the signal
Outline: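 Using HepG2 transfected with multiple reporter transcription units, endogenous factor-driven transcription was scored as reporter mRNA after 24 h exposure.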

Row | SMILES | AC50 | outcome
13 | O=[N+]([O-])c1ccc(Nc2ccc(Nc3ccccc3)c(S(=O)(=O)O)c2)c([N+](=O)[O-])c1 | 27 µM (active) | 
14 | CC(C)(C)c1n[nH]c(=S)n(N)c1=O | 44.2 µM (active) | 
15 | CC(C)[C@H]1CC[C@@H](C)CC1=O | 61.9 µM (active) | 
16 | COc1ccc(OC)c(OC)c1 |  | inactive
17 | CCCCCC(=O)OCCc1ccccc1 |  | inactive
18 | NC(N)=NC(=O)c1nc(Cl)c(N)nc1N |  | inactive
19 | O=C(O)Cc1cccc2ccccc12 |  | inactive
20 | OC1OC[C@@H](O)[C@H](O)[C@H]1O (stereo partly drawn) |  | inactive
21 | CC(=O)OCc1ccc2c(c1)OCO2 | 26.9 µM (active) | 
22 | CCCC(=O)OCCC(C)CCC=C(C)C (stereo not drawn) | 56.1 µM (active) | 
23 | CCCCCCCCC=O |  | inactive
24 | CCC(O)CO (stereo not drawn) | 0.0826 µM (active) | 
25 | O=C1NC(=O)c2ccccc21 | 38.5 µM (active) | 
26 | CC1(C)[C@H](C(=O)OCc2cccc(Oc3ccccc3)c2)[C@@H]1C=C(Cl)Cl | 4.97 µM (active) | 
27 | CC1(C)OC[C@@H]2O[C@@]3(C(=O)O)OC(C)(C)O[C@H]3[C@@H]2O1 |  | inactive
28 | CCCCc1ccc(N)cc1 |  | inactive
29 | S=C(S)NCCNC(=S)S |  | inactive
30 | OCC(CO)(CO)COCC(CO)(CO)CO |  | inactive
31 | O=C(O)c1snc(Cl)c1Cl | 26.8 µM (active) | 

Row | SMILES | AC50 | outcome
32 | Cc1ccc(C(C)C)cc1O | 14.2 µM (active) | 
33 | Nc1ccc(S(=O)(=O)O)c(N)c1 |  | inactive
34 | CC(C)(CO)[N+](=O)[O-] |  | inactive
35 | O=C[C@@H](O)[C@H](O)[C@H](O)CO |  | inactive
36 | CCCC/C=C\CCCCCCCCCC=O |  | inactive
37 | CCC(=O)OCc1ccccc1 |  | inactive
38 | CO[Si](CCCn1c(=O)n(CCC[Si](OC)(OC)OC)c(=O)n(CCC[Si](OC)(OC)OC)c1=O)(OC)OC | 28.6 µM (active) | 
39 | CCCC[n+]1ccccc1 |  | inactive
40 | C=C(C)[C@@H]1CC[C@@H](C)C[C@@H]1O |  | inactive
41 | Cc1ccccc1C=O | 38.2 µM (active) | 
42 | Nc1cccc(S(=O)(=O)c2cccc(N)c2)c1 |  | inactive
43 | O=C(O)CCCCCCCCCCC(=O)O |  | inactive
44 | O=Nc1ccc(Nc2ccccc2)cc1 | 22.6 µM (active) | 
45 | Cc1c(N(C)C)c(=O)n(-c2ccccc2)n1C | 153 µM (active) | 
46 | CC(C)c1ccc(C(C)C)cc1 |  | inactive
47 | COc1c(Cl)c(Cl)c(Cl)c(Cl)c1Cl | 26.2 µM (active) | 
48 | CC(=O)OCCOC(C)=O | 82.2 µM (active) | 
49 | C=CCOC(=O)CCC1CCCCC1 |  | inactive
50 | NC(=O)NC1NC(=O)NC1=O (stereo not drawn) |  | inactive

Tested on: not listed separately
Assay: ATG_PPRE_CIS: Attagene CIS-FACTORIAL HepG2 Assay for human Peroxisome Proliferator-activated Response Element (PPRE) (AID 2282958)
Conditions: HepG2 PPRE cis-element reporter, Attagene transcription factor profiling; actives raise or lower the signal
Outline: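 Multiplexed reporter transcription units under cis-regulatory promoters were transfected into HepG2 cells to capture endogenous factor activity. A 24 h incubation preceded RNA isolation and fluorescent RT-PCR fragment analysis.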

Row | SMILES | AC50 | outcome
51 | O=[N+]([O-])c1ccc(Nc2ccc(Nc3ccccc3)c(S(=O)(=O)O)c2)c([N+](=O)[O-])c1 | 49.2 µM (active) | 
52 | O=C(O)Cc1cccc2ccccc12 | 100 µM (active) | 
53 | CCCC(=O)OCCC(C)CCC=C(C)C (stereo not drawn) |  | inactive
54 | CCC(O)CO (stereo not drawn) |  | inactive
55 | O=C(O)c1snc(Cl)c1Cl |  | inactive
56 | Nc1ccc(S(=O)(=O)O)c(N)c1 |  | inactive
57 | O=C[C@@H](O)[C@H](O)[C@H](O)CO |  | inactive
58 | CCCC/C=C\CCCCCCCCCC=O |  | inactive
59 | CCC(=O)OCc1ccccc1 |  | inactive
60 | CO[Si](CCCn1c(=O)n(CCC[Si](OC)(OC)OC)c(=O)n(CCC[Si](OC)(OC)OC)c1=O)(OC)OC |  | inactive
61 | Cc1ccccc1C=O |  | inactive
62 | Nc1cccc(S(=O)(=O)c2cccc(N)c2)c1 |  | inactive
63 | O=Nc1ccc(Nc2ccccc2)cc1 |  | inactive
64 | C=CCOC(=O)CCC1CCCCC1 |  | inactive
65 | NC(=O)NC1NC(=O)NC1=O (stereo not drawn) |  | inactive

Tested on: not listed separately
Assay: ATG_RORE_CIS: Attagene CIS-FACTORIAL HepG2 Assay for human RAR-related Orphan Receptor Element (RORE) (AID 2282959)
Conditions: HepG2 Attagene cis-factorial RORE reporter, mRNA; actives raise or lower the signal
Outline: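 Fluorescence intensity of reporter-specific cDNA fragments, separated by capillary electrophoresis, gives the signal. Source: HepG2 liver cells transiently transfected with cis-element reporters and exposed 24 h; DMSO-normalized bidirectional fit.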

Row | SMILES | outcome
66 | CC(C)(C)c1n[nH]c(=S)n(N)c1=O | inactive
67 | CC(C)[C@H]1CC[C@@H](C)CC1=O | inactive
68 | COc1ccc(OC)c(OC)c1 | inactive
69 | CCCCCC(=O)OCCc1ccccc1 | inactive
70 | NC(N)=NC(=O)c1nc(Cl)c(N)nc1N | inactive
71 | OC1OC[C@@H](O)[C@H](O)[C@H]1O (stereo partly drawn) | inactive
72 | CC(=O)OCc1ccc2c(c1)OCO2 | inactive
73 | CCCCCCCCC=O | inactive
74 | O=C1NC(=O)c2ccccc21 | inactive
75 | CC1(C)[C@H](C(=O)OCc2cccc(Oc3ccccc3)c2)[C@@H]1C=C(Cl)Cl | inactive
76 | CC1(C)OC[C@@H]2O[C@@]3(C(=O)O)OC(C)(C)O[C@H]3[C@@H]2O1 | inactive
77 | CCCCc1ccc(N)cc1 | inactive
78 | S=C(S)NCCNC(=S)S | inactive
79 | OCC(CO)(CO)COCC(CO)(CO)CO | inactive
80 | Cc1ccc(C(C)C)cc1O | inactive
81 | CC(C)(CO)[N+](=O)[O-] | inactive
82 | CCCC[n+]1ccccc1 | inactive
83 | C=C(C)[C@@H]1CC[C@@H](C)C[C@@H]1O | inactive
84 | O=C(O)CCCCCCCCCCC(=O)O | inactive
85 | Cc1c(N(C)C)c(=O)n(-c2ccccc2)n1C | inactive
86 | CC(C)c1ccc(C(C)C)cc1 | inactive
87 | COc1c(Cl)c(Cl)c(Cl)c(Cl)c1Cl | inactive
88 | CC(=O)OCCOC(C)=O | inactive
